Experimental data as given in PubChem BioAssay AID614 (Sanford-Burnham Center for Chemical Genomics, 2007).
The campaign covered roughly 21,000 compounds. Fewer than 10 were called active.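 How the source made its calls: active means inhibition above 50% at the 20 µM single-dose screen; inactive means the rest.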 These entries were drawn from the full list.

biological target: Alkaline phosphatase, tissue-nonspecific isozyme (Homo sapiens) (UniProt P05186); assay: blockers of alkaline phosphatase TNAP activity – biochemical, colorimetric, phosphate release readout, primary screen (AID 614); details: purified TNAP, pNPP, malachite green phosphate absorbance; at 20 µM; stronger effect = higher value
Sequence (P05186 whole entry, looked up): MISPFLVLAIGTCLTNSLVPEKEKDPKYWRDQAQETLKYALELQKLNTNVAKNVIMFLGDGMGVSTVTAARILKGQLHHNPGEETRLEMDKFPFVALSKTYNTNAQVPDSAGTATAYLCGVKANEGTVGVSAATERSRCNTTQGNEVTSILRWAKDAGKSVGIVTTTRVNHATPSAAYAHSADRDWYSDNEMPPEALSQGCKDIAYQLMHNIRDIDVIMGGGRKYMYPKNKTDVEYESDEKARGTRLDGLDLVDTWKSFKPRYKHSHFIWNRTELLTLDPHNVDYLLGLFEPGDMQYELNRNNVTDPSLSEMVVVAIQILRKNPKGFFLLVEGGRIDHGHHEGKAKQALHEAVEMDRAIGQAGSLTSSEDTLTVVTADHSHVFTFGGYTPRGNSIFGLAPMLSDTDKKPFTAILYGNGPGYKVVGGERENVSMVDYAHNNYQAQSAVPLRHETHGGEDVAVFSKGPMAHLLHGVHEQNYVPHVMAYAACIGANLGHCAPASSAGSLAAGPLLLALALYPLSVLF

inhibition, inactive:
CC1Cc2ccccc2N1C(=O)CSc1nc2ccccc2o1 (stereo unspecified) 14%
CCCn1c(SCC(N)=O)nnc1C(C)C 3.8%
COC(=O)CNC(=O)c1ccc2c(c1)S(=O)(=O)c1ccccc1C2=O 14.1%
O=C(Oc1ccccc1)c1ccc2nccnc2c1 8.8%
CC(Sc1nncs1)C(=O)NCc1ccc2c(c1)OCO2 (stereo unspecified) 18.9%
C=CCn1c(C2CC(=O)N(c3ccc(C)cc3)C2)nc2ccccc21 (stereo unspecified) 8.4%
c1ccc2c(CNn3cnnc3)cccc2c1 4%
O=c1cc(CSc2ccc(Cl)cc2)nc(N2CCOCC2)[nH]1 -11.8%
CCCc1nc2c3cnn(-c4cccc(Cl)c4)c3ncn2n1 -13.7%
Cn1c(=O)c2c(nc(OCc3cccnc3)n2Cc2ccccc2)n(C)c1=O 0%
O=C(CCCC(=O)N(CC(=O)NC1CCCC1)Cc1ccccc1Cl)Nc1ccccn1 10.7%
CC12C(=O)N(n3cnnc3)C(=O)C1C1C=CC2C1 (stereo unspecified) -18.4%
Cn1cnc2c1c(=O)n(Cc1c(Cl)cccc1Cl)c(=O)n2C 7.6%
COc1ccc(-n2c(C)nc3c(cnn3-c3ccccc3)c2=O)cc1 -8.2%
CC(=O)Nc1ccc(S(=O)(=O)N2CCCC2C(=O)O)cc1 (stereo unspecified) 10.8%
COCCn1nnnc1C(c1ccccc1Cl)N1CCN(c2ccccc2OC)CC1 (stereo unspecified) 8.5%
CC(Cc1cccs1)NC(=O)NC1CCCCC1 (stereo unspecified) 10%
CS(=O)(=O)N(CC(=O)N1CCN(c2cccc(Cl)c2)CC1)c1ccccc1 0%
O=C(CSc1nnc(-c2cccnc2)n1Cc1ccco1)c1ccc(Cl)cc1 8.1%
CCN1C(=O)/C(=C\N2CCN(c3ccccc3)CC2)SC1=S 10.1%
O=C(Nc1c(-c2ccccc2)nc2c(Br)cc(Br)cn12)c1ccco1 9.2%
Cc1ccc(C2(c3ccc(C)cc3)NC(=O)N(Cc3c(C)noc3C)C2=O)cc1 -2%
COC(=O)[C@H](C)NC(=O)Nc1ccc(OC(F)(F)F)cc1 4.2%
Cc1csc(NC(=O)CN2CCCCCC2)n1 14.8%
COc1ccc(-c2nc3n(c2Br)CCC3)cc1 0%
CCOC(=O)N1CCN(C(=O)C2CCN(S(C)(=O)=O)CC2)CC1 -0.3%
O=S(=O)(NCc1ccccn1)c1ccc(Br)s1 -2.3%
COCCNC(=O)CN(C(=O)CCC(=O)Nc1cc(C)on1)c1ccc(C)cc1C 14.4%
CN1CCN(S(=O)(=O)c2ccc(NC(=O)C3CCCO3)cc2)CC1 (stereo unspecified) 11.5%
C=CCNc1nc(C)nc(OC)n1 -2.9%
CCc1cc(=O)oc2cc(C)cc(OC(C)C(=O)O)c12 (stereo unspecified) 8.6%
O=S(=O)(O)c1nc2ccccc2n1Cc1ccc(Cl)cc1Cl 0%
CCNC(=O)CCc1nc(-c2ccc(C(C)(C)C)cc2)no1 2%
CC1(C)Oc2ccc(C(=O)N3CCOCC3)cc2N(CC(=O)Nc2ccccc2)C1=O -16.7%
COc1cccc(C2/C(=C(/O)c3ccc(F)cc3)C(=O)C(=O)N2CCN(C)C)c1 (stereo unspecified) 0.4%
Cc1cccc(N)c1SC1CCCCC1O (stereo unspecified) 9.2%
CC(C)(C)n1nnc(CCc2nnn(C(C)(C)C)n2)n1 0.3%
CCOC(=O)CSc1nnc(NC(=O)c2cccc(S(=O)(=O)N3CCCC3)c2)s1 9.6%
C=CCNc1nnc(C)c2ccccc12 15.4%
COCCNC(=O)C(C#N)c1nc2ccccc2nc1N1CCN(Cc2ccc3c(c2)OCO3)CC1 (stereo unspecified) 8.2%
CC1COC2C(O1)N(S(C)(=O)=O)CCN2S(C)(=O)=O (stereo unspecified) 3.4%
CCn1cc(C(=O)NCc2ccc(OC)cc2OC)c(=O)c2ccc(C)nc21 9.9%
Cc1cccc(NC(=O)c2ccccc2NC(=O)C(C)(C)C)n1 0.8%
Cc1cc(C)cc(NC(=O)N2CCC(NC(=O)c3ccc(F)cc3)CC2)c1 7.3%
CSc1nsc(SC)c1NC(=O)OC1CCCCC1 0%
COCc1nc2ccccc2n1Cc1ccccc1Br 1.7%
c1nnc2c3c4c(sc3ncn12)CCC4 9.7%
Cc1cc(Cl)c(S(=O)(=O)NCc2cccnc2)cc1OCC(N)=O 5.5%
O=C(O)c1ccc(NS(=O)(=O)c2cccc3nsnc23)cc1 11.8%
Cn1c(=O)[nH]c(=O)c2c1nc(Br)n2CCCCSc1nc2ccccc2o1 1.3%
CCOC(=O)c1sc(NC(=O)CSc2nnc(-c3ccco3)o2)c(C(=O)OCC)c1C 7.3%
Cc1nc(N2CCCC2C(=O)O)c2oc3ccccc3c2n1 (stereo unspecified) 10.7%
Cc1nc(NCCN)c(C#N)c2c1COC(C)(C)C2 5.7%
O=S(=O)(NCc1ccccn1)c1ccc(F)cc1 9.6%
CCN(CC)C(=O)CSc1nnc(-c2cnccn2)n1-c1ccc(C)cc1 2.9%
Cc1ccc(S(=O)(=O)Nc2ccccc2CNc2c(C)n(C)n(-c3ccccc3)c2=O)cc1 12.4%
CCC1CCCCN1C(=O)Nc1cccc(NC(=O)N2CCCCC2CC)c1 (stereo unspecified) 6.5%
Cc1ccc2nc(-c3ccccc3)cc(C(=O)O)c2c1 2.9%
COc1ccc(Cl)cc1NC(=O)C1CC(=O)N(c2ccc(F)cc2)C1 (stereo unspecified) 4.2%
CCOC(=O)Cn1c(SC)nc2sc3c(c2c1=O)CC(C)(C)OC3 11.5%
CCOC(=O)CCc1c(C)c2ccc(OCc3nn[nH]n3)c(C)c2oc1=O -5.8%
Cc1noc(C)c1CSc1nnc2ccc3ccccc3n12 12.2%
COc1ccc(CCn2c(-c3ccco3)nc3nc4ccccc4nc32)cc1OC 1.5%
Cc1cccc2cc(CN(Cc3ccc4c(c3)OCO4)Cc3nnnn3C3CCCC3)c(=O)[nH]c12 15%
COc1cc(C(=O)N(Cc2ccc(N(C)C)cc2)C2CCS(=O)(=O)C2)cc(OC)c1OC (stereo unspecified) 8%
CCOC(=O)CC1=CC(=O)Nc2ccccc2N1 2.4%
Cc1cc(C)cc(OCc2nnc(SCC(=O)OC3CCCCC3)o2)c1 -4.5%
COC(=O)c1nc(NC(=O)c2ccc(Cl)cc2)n[nH]1 1.5%
CCC1SC2=NCCN2C1(O)c1ccc(Cl)cc1 (stereo unspecified) 3.8%
CCSc1nc(=S)n(CC)c(C)c1C(C)=O 5.7%
Cc1ccc2nc(NC3=NCN(CCc4ccccc4)CN3)nc(C)c2c1 10.4%
O=C(CN(c1ccc2c(c1)OCCO2)S(=O)(=O)c1ccccc1)Nc1ccc2c(c1)OCO2 5.3%
O=S(=O)(NCC1CCCO1)c1ccc2ccccc2c1 (stereo unspecified) 8.8%
CCn1c(SCC(=O)Nc2nc3ccc(OC)cc3s2)nnc1-c1ccoc1C 1.9%
CSCC[C@H](NC(=O)NCc1cccs1)C(=O)O -0.1%
COC(=O)c1ccc(CSc2nncn2C)cc1 11%
COc1cccc(N(CC(=O)Nc2cccc(F)c2)S(C)(=O)=O)c1 0.7%
CCOP1(=O)C=C(C(C)(C)C)OC1c1ccc(F)cc1 (stereo unspecified) -0.2%
CCN1CCN(C(=O)c2ccccc2N(C)S(=O)(=O)c2ccc(C)cc2)CC1 11.4%
Nn1c(SCC(=O)NC(=O)NC2CCCC2)nnc1-c1ccccc1F 15.5%
CCCn1c(SCC(=O)c2ccc3c(c2)OCCO3)nnc1C(C)C 11.4%
O=C(Nc1cccc2c1CCCC2)C1CCN(C(=O)NC2CCCCC2)CC1 15.2%
COc1ccc2c(c1)C(C)=CC(C)(C)N2C(=O)CNCc1ccc2c(c1)OCO2 6.2%
COc1ccc(NS(=O)(=O)c2ccc(NC(=O)C(C)(C(F)(F)F)C(F)(F)F)cc2)nn1 3.4%
Cc1ccc(C(=O)CS(C)(=O)=O)cc1 -1.2%
Clc1ccc(CSc2nnc([C@@H]3CCCN3)o2)cc1 13%
COC(=O)C1C(=O)CC(C)(O)C(C(=O)OC)C1c1ccc2c(c1)OCO2 (stereo unspecified) 9.9%
CN(C)Cc1c(C#N)c2ccccc2n1C -22.9%
C=CCn1c(CC(=O)Nc2cccc(OC)c2)nnc1SCC(=O)NC1CCCCC1 -6.2%
Cc1cc(Br)ccc1NC(=O)C1CCCO1 (stereo unspecified) 0%
Cc1ccc(C(=O)CSc2nc3ccccc3c(=O)n2N)o1 6%
CCCCC(CCC(=O)Nc1ccc(C(=O)OCC)cc1)C(=O)O (stereo unspecified) 6%
Fc1cnc(N2CCOCC2)nc1NCc1ccccc1 -0.4%
CCOC(=O)CN(C(=O)CN1CCOCC1)c1ccc(Br)cc1 -1.5%
O=C(O)COc1nsnc1N1CCOCC1 10.4%
O=C1CCC(C(=O)Nc2ccc(OC(F)F)cc2)N1 (stereo unspecified) 21.3%
Cc1cccc(Cn2c(N3CCN(c4ccccc4)CC3)nc3c2c(=O)n(C)c(=O)n3C)c1 8.8%
O=C1CC(N2CCN(C(c3ccccc3)c3ccccc3)CC2)C(=O)N1 (stereo unspecified) 7.9%
COC(=O)c1ccc(N(CC(=O)NC2CCCC2)C(=O)CNC(=O)c2ccco2)cc1 0%
Cc1ccc(C)c(NC(=O)C2CCCN2C(=O)OC(C)(C)C)c1 (stereo unspecified) -3.4%
O=C(NCc1ccc(Cl)cc1)c1cc2c(nc3sccn32)s1 12.4%
